# Measurements as given in PubChem BioAssay AID1645838 (ICCB-Longwood Screening Facility, Harvard Medical School, 2021).
# Values joined by “and” are separate entries in the source; they are usually repeats but may differ in a detail not shown here. Identical values can stand only once. About 100 (5%) of roughly 2,000 compounds were called active. Cut-off read from the data, not from the text of the source: active = z-score above about 2; inactive = the rest. The full list was thinned out, with actives kept by preference. Where a structure was tested more than once in an assay, its records may differ in their call.
# Assay: supercomplex reporter luminescence per Hoechst cell count – Hoechst nuclei count (AID 1645838);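 note: control cybrid cells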;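 for z-score: higher means more mitochondrial supercomplex formation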
# Conditions: Cells, luminescence/Hoechst cell count ratio; for z-score: stronger effect = higher value; for cell count: measured here: cell number, Hoechst nuclei count
# [1] = library stock concentration (final well concentration not given) 80 uM
# [2] = library stock concentration (final well concentration not given) 400 uM
# [3] = library stock concentration (final well concentration not given) 2 mM
# [4] = library stock concentration (final well concentration not given) 10 mM
# [5] = library stock concentration (final well concentration not given) 46 uM
# [6] = library stock concentration (final well concentration not given) 278 uM
# [7] = library stock concentration (final well concentration not given) 1.67 mM
smiles,measurement,setting,value
CS(=O)c1ccc(-c2nc(-c3ccc(F)cc3)c(-c3ccncc3)[nH]2)cc1 (centres undefined),z-score,,-1.15 (inactive)
same,cell count,,5830
CN(C)CCOc1ccc(-c2nc(-c3ccc4c(c3)CCC4=NO)c(-c3ccncc3)[nH]2)cc1,outcome,library stock 10 mM,inactive; censored for cell count
same,z-score,[1],-0.227 (inactive)
same,z-score,[2],0.545 (inactive)
same,z-score,[3],2.41 (active)
same,cell count,[1],4650
same,cell count,[2],4190
same,cell count,[3],3060
Oc1cc(-c2nc(-c3ccccc3)[nH]c2-c2ccncc2)ccc1Cl,outcome,library stock 10 mM,inactive; censored for cell count
same,z-score,[1],-0.487 (inactive)
same,z-score,[2],0.0422 (inactive)
same,z-score,[3],0.88 (inactive)
same,cell count,[1],6330
same,cell count,[2],6400
same,cell count,[3],5020
NC(N)=NCCCC(NC(=O)COCC(c1ccccc1)c1ccccc1)C(=O)O (centres undefined),z-score,[1],-0.24 (inactive)
same,z-score,[2],-0.0902 (inactive)
same,z-score,[3],-0.0766 (inactive)
same,z-score,[4],0.102 (inactive)
same,cell count,[1],5010
same,cell count,[2],5210
same,cell count,[3],5170
same,cell count,[4],4630
CC(C)OC(=O)CCCC=CCC1C(O)CC(O)C1C=CC(F)(F)COc1ccccc1 (centres undefined),z-score,[1],-0.387 (inactive)
same,z-score,[2],-0.505 (inactive)
same,z-score,[3],-0.421 (inactive)
same,z-score,[4],-0.49 (inactive)
same,cell count,[1],6260
same,cell count,[2],6740
same,cell count,[3],6050
same,cell count,[4],5570
NC(CSCCB(O)O)C(=O)O (centres undefined),z-score,[5],-0.211 (inactive)
same,z-score,[6],-0.0225 (inactive)
same,z-score,[7],-0.355 (inactive)
same,z-score,[4],-0.293 (inactive)
same,cell count,[5],6150
same,cell count,[6],5500
same,cell count,[7],6170
same,cell count,[4],6060
Cn1cnc2c(F)c(Nc3ccc(Br)cc3F)c(C(=O)NOCCO)cc21,outcome,library stock 10 mM,inactive; censored for cell count
same,z-score,[1],0.694 (inactive)
same,z-score,[2],1.23 (inactive)
same,z-score,[3],1.53 (inactive)
same,cell count,[1],5250
same,cell count,[2],4630
same,cell count,[3],2640
Cn1cnc2c(F)c(Nc3ccc(Br)cc3Cl)c(C(=O)NOCCO)cc21,outcome,library stock 10 mM,inactive; censored for cell count
same,z-score,[1],0.846 (inactive)
same,z-score,[2],0.791 (inactive)
same,z-score,[3],2.06 (active)
same,cell count,[1],3770
same,cell count,[2],3780
same,cell count,[3],2320
O=C(NOCC1CC1)c1ccc(F)c(F)c1Nc1ccc(I)cc1Cl,outcome,library stock 10 mM,inactive; censored for cell count
same,z-score,[1],0.248 (inactive)
same,z-score,[2],0.901 (inactive)
same,z-score,[3],1.33 (inactive)
same,cell count,[1],4290
same,cell count,[2],3900
same,cell count,[3],3870
COc1cc(C=C(C#N)C(=O)Nc2nnc(C(F)(F)F)s2)ccc1OCc1ccc(C(F)(F)F)cc1C(F)(F)F,z-score,[5],-0.188 (inactive)
same,z-score,[6],-0.247 (inactive)
same,z-score,[7],-0.448 (inactive)
same,z-score,[4],-0.612 (inactive)
same,cell count,[5],7210
same,cell count,[6],7400
same,cell count,[7],7340
same,cell count,[4],7260
Oc1cccc(-c2nc(N3CCOCC3)c3oc4ncccc4c3n2)c1,z-score,,2.15 (active)
same,cell count,,3000
CS(=O)(=O)N1CCN(Cc2cc3nc(-c4cccc5[nH]ncc45)nc(N4CCOCC4)c3s2)CC1,outcome,library stock 10 mM,inactive; censored for cell count
same,z-score,[5],-0.278 (inactive)
same,z-score,[1],0.147 (inactive)
same,z-score,[6],-0.083 (inactive)
same,z-score,[2],0.745 (inactive)
same,z-score,[7],0.769 (inactive)
same,z-score,[3],1.48 (inactive)
same,cell count,[5],5360
same,cell count,[1],3950
same,cell count,[6],4950
same,cell count,[2],3220
same,cell count,[7],2910
same,cell count,[3],2350
Oc1cccc(-c2nc(N3CCOCC3)c3sccc3n2)c1,z-score,,3.96 (active)
same,cell count,,2940
CC(C)c1ccccc1OC(=O)NCCc1ccc2ccccc2c1,z-score,[5],-0.152 (inactive)
same,z-score,[6],0.0918 (inactive)
same,z-score,[7],-0.615 (inactive)
same,z-score,[4],-0.366 (inactive)
same,cell count,[5],6770
same,cell count,[6],6210
same,cell count,[7],7330
same,cell count,[4],5910
COc1cc(C(=O)N(CCC2CCCN2C)CC(C)=Cc2ccccc2F)cc(OC)c1OC (centres undefined),z-score,[5],0.184 (inactive)
same,z-score,[6],-0.112 (inactive)
same,z-score,[7],0.132 (inactive)
same,z-score,[4],0.652 (inactive)
same,cell count,[5],6990
same,cell count,[6],6820
same,cell count,[7],6680
same,cell count,[4],5820
CC#CCC(C)[C@H](O)/C=C/[C@@H]1[C@H]2C/C(=C\CCCC(=O)O)C[C@H]2C[C@H]1O (some centres undefined),z-score,,-0.395 (inactive)
same,cell count,,5310
OC(COc1cccc2ncccc12)CN1CCN(C2c3ccccc3C3C(c4ccccc42)C3(F)F)CC1 (centres undefined),z-score,[1],0.371 (inactive)
same,z-score,[2],0.508 (inactive)
same,z-score,[3],0.497 (inactive)
same,z-score,[4],-1.87 (inactive)
same,cell count,[1],4630
same,cell count,[2],4580
same,cell count,[3],4340
same,cell count,[4],3800
O=C(c1cccs1)c1ccc(OCCCO)c(Cl)c1Cl,z-score,,-0.51 (inactive)
same,cell count,,5410
CC1CC2OC2C=CC=CC(=O)Cc2c(Cl)c(O)cc(O)c2C(=O)O1 (centres undefined),outcome,library stock 278 µM,inactive; censored for cell count
same,outcome,library stock 1.67 mM,inactive; censored for cell count
same,outcome,library stock 10 mM,inactive; censored for cell count
same,z-score,[5],-0.774 (inactive)
same,cell count,[5],7560
CCCCC[C@@](C)(O)/C=C/[C@H]1C(=O)C[C@H](O)[C@@H]1C/C=C\CCCC(=O)O,z-score,,-0.768 (inactive)
same,cell count,,5670
O=c1ncccn1C1OC(CO)C(O)C1O (centres undefined),z-score,[5],-0.336 (inactive)
same,z-score,[6],-0.313 (inactive)
same,z-score,[7],-0.302 (inactive)
same,z-score,[4],0.386 (inactive)
same,cell count,[5],5670
same,cell count,[6],5220
same,cell count,[7],4780
same,cell count,[4],3500
c1cc2c(cc1C1CCCCC1)c1c3n2CCNC3CCC1 (centres undefined),z-score,[5],-0.207 (inactive)
same,z-score,[6],-0.279 (inactive)
same,z-score,[7],0.239 (inactive)
same,z-score,[4],3.28 (active)
same,cell count,[5],6430
same,cell count,[6],6250
same,cell count,[7],6160
same,cell count,[4],4320
CCCCCCCC/C=C\CCCCCCCC(=O)NCCS(=O)(=O)O,z-score,,-0.251 (inactive)
same,cell count,,5290
CCCCCCCCCCCCC/C=C/[C@H](O)[C@@H](CO)NC(=O)CCCCCCCCCCCCCCCCCCCCCCC,z-score,,0.79 (inactive)
same,cell count,,5520
O=C(O)CCC/C=C\CC1C2CCC(O2)C1CNNC(=O)Nc1ccccc1 (centres undefined),z-score,,-0.631 (inactive)
same,cell count,,5630
Cc1ccc(C(=O)Nc2cccc(C(F)(F)F)c2)cc1Nc1nc(-c2cccnc2)nc2c1cnn2C,outcome,library stock 10 mM,inactive; censored for cell count
same,z-score,[1],-0.121 (inactive)
same,z-score,[2],0.0935 (inactive)
same,z-score,[3],1.5 (inactive)
same,cell count,[1],5540
same,cell count,[2],5440
same,cell count,[3],3810
Cc1ccc(C(=O)Nc2cccc(C(F)(F)F)c2)cc1Nc1cncc(C(N)=O)c1,z-score,[1],-0.656 (inactive)
same,z-score,[2],-0.351 (inactive)
same,z-score,[3],-0.861 (inactive)
same,z-score,[4],-0.825 (inactive)
same,cell count,[1],4950
same,cell count,[2],4630
same,cell count,[3],5070
same,cell count,[4],4410
Cc1ccc(NC(=O)c2cccc(C(C)(C)C#N)c2)cc1Nc1ccc2ncn(C)c(=O)c2c1,outcome,library stock 10 mM,inactive; censored for cell count
same,z-score,[5],-0.155 (inactive)
same,z-score,[1],1.5 (inactive)
same,z-score,[6],0.171 (inactive)
same,z-score,[2],1.71 (inactive)
same,z-score,[7],0.888 (inactive)
same,z-score,[3],2.43 (active)
same,z-score,[4],3.11 (active)
same,cell count,[5],6500
same,cell count,[1],3700
same,cell count,[6],6060
same,cell count,[2],3410
same,cell count,[7],4330
same,cell count,[3],2280
same,cell count,[4],1960
CCCCC(C)(C)[C@H](O)/C=C/[C@@H]1[C@@H](C/C=C\CCCC(=O)O)[C@@H](O)C[C@H]1O,z-score,,-0.23 (inactive)
same,cell count,,5200
CCCCC/C=C\C=C\C(O)CCCCCCCC(=O)OC[C@@H](COC(=O)CCCCCCC/C=C\C=C\C(O)CCCCC)OC(=O)CCCCCCC/C=C\C=C\C(O)CCCCC (some centres undefined),z-score,,-0.295 (inactive)
same,cell count,,5700
CC(=O)c1ccc2c(c1)c1cc(C(C)=O)ccc1n2CCNC(C)C,outcome,library stock 2 mM,inactive; censored for cell count
same,outcome,library stock 10 mM,inactive; censored for cell count
same,z-score,[1],0.38 (inactive)
same,z-score,[2],4.83 (active)
same,cell count,[1],5240
same,cell count,[2],2850
CCCCCC(=O)CC[C@@H]1[C@@H](C/C=C\CCCC(=O)O)[C@@H](O)C[C@H]1O,z-score,,0.125 (inactive)
same,cell count,,5560
CCCCCCCCCCCCCCCCCCOC[C@H](COP(=O)([O-])OCC[N+](C)(C)C)OC(C)=O,z-score,,-1.9 (inactive)
same,cell count,,5980
CCN(CC)Cc1ccc(C(=O)N(CCc2ccccc2OC)C2CCNC2)cc1 (centres undefined),z-score,[1],0.157 (inactive)
same,z-score,[2],0.267 (inactive)
same,z-score,[3],0.915 (inactive)
same,z-score,[4],3.1 (active)
same,cell count,[1],5850
same,cell count,[2],5490
same,cell count,[3],4680
same,cell count,[4],3340
C[C@@H]1C[C@H]2O[C@@H]2/C=C\C=C\C(=O)Cc2c(Cl)c(O)cc(O)c2C(=O)O1,outcome,,inactive; censored for cell count
CCOc1cc(CC(=O)NC(CC(C)C)c2ccccc2N2CCCCC2)ccc1C(=O)O (centres undefined),z-score,[5],-0.125 (inactive)
same,z-score,[6],-0.238 (inactive)
same,z-score,[7],-0.332 (inactive)
same,z-score,[4],-0.204 (inactive)
same,cell count,[5],4820
same,cell count,[6],5070
same,cell count,[7],5220
same,cell count,[4],4740
O=C(O)C1CCC(c2cc3cccnc3c(-c3cccc(F)c3)n2)CC1 (centres undefined),z-score,[5],0.62 (inactive)
same,z-score,[6],1.24 (inactive)
same,z-score,[7],1.5 (inactive)
same,z-score,[4],1.76 (inactive)
same,cell count,[5],6220
same,cell count,[6],6290
same,cell count,[7],5980
same,cell count,[4],6420
COc1cccc2cc(-c3nc(C4CCC(C(=O)O)CC4)n4ncnc(N)c34)[nH]c12 (centres undefined),outcome,library stock 10 mM,inactive; censored for cell count
same,z-score,[1],-0.563 (inactive) and 0.107 (inactive)
same,z-score,[2],-0.188 (inactive) and 0.529 (inactive)
same,z-score,[3],1.25 (inactive) and 2.27 (active)
same,cell count,[1],4660 and 5660
same,cell count,[2],3600 and 4570
same,cell count,[3],2190 and 2510
COc1ccc(/C=C/c2cc(O)cc(O)c2)cc1O,outcome,,inactive; censored for cell count
C=CCn1c(=O)c2cnc(Nc3ccc(N4CCN(C)CC4)cc3)nc2n1-c1cccc(C(C)(C)O)n1,outcome,library stock 1.67 mM,inactive; censored for cell count
same,outcome,library stock 10 mM,inactive; censored for cell count
same,z-score,[5],-0.147 (inactive)
same,z-score,[6],-0.118 (inactive)
same,cell count,[5],4940
same,cell count,[6],4830
Cc1cnc(Nc2ccc(OCCN3CCCC3)cc2)nc1Nc1cccc(S(=O)(=O)NC(C)(C)C)c1,outcome,library stock 10 mM,inactive; censored for cell count
same,z-score,[5],-0.00359 (inactive)
same,z-score,[6],-0.105 (inactive)
same,z-score,[7],5.46 (active)
same,cell count,[5],4980
same,cell count,[6],5010
same,cell count,[7],2610
CN(c1ccccc1CNc1nc(Nc2ccc3c(c2)CC(=O)N3)ncc1C(F)(F)F)S(C)(=O)=O,outcome,library stock 2 mM,inactive; censored for cell count
same,outcome,library stock 10 mM,inactive; censored for cell count
same,z-score,[1],0.0927 (inactive)
same,z-score,[2],0.505 (inactive)
same,cell count,[1],4980
same,cell count,[2],4440
